Sampled rows, rich in hits. Any-hit rate of the full collection: about 2.4%.
CHO-K1 Ca PAM = M1 PAM counterscreen hit in parental CHO-K1 cells | ATP EC20, Fluo-8 calcium fluorescence; 0% at ATP EC20, 100% at ATP max | activation, % at 3 µM | actives 0.02% (n = 360,000);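 active means activation above the run cutoff, the mean activation of all test compounds plus 3 SD, cut at about 40% in these data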;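 further: peak over basal fluorescence ratio in a 140 s read after ATP addition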
CHRM1 PAM = human CHRM1 positive allosteric modulation | P11229 | actives 0.088% (n = 360,000) | activation, % at 3 µM | CHO-K1 hM1, Fluo-8 calcium fluorescence, ACh EC20; 0% = ACh EC20, 100% = maximal ACh | AID 588819; in the data active means activation above about 19%, passing the limit was not always enough
Target sequence (P11229 whole entry, looked up): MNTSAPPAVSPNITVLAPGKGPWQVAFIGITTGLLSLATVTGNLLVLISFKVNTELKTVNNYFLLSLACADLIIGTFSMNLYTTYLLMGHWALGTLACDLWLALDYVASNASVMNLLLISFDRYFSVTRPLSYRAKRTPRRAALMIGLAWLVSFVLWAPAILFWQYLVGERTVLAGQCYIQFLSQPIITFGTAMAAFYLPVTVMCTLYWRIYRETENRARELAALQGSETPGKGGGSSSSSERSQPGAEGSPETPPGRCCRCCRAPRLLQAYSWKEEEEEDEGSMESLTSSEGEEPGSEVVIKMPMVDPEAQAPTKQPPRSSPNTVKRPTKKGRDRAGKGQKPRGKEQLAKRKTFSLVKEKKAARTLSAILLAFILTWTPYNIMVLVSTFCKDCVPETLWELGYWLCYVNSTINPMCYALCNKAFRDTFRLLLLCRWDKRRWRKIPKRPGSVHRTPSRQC
CHRM1 agonist = agonists of human M1 muscarinic receptor; P11229; CHO-K1 hM1, Fluo-8 calcium fluorescence, agonist mode; 0% DMSO, 100% acetylcholine EC100; activation, % at 3 µM; actives 0.33% (n = 360,000); AID 588814;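 active means activation above the run's mean compound activation plus 3 SD, cut at about 16% in these data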;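 further: peak over basal fluorescence ratio within a 140 s kinetic read after compound addition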
CHO-K1 Ca antag = nonselective inhibitor or artifact in parental CHO-K1 cells; AID 602250; ATP-induced calcium, Fluo-8 fluorescence; inhibition, % at 3 µM; actives 0.6% (n = 360,000);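 active means inhibition above a per-plate cutoff, the plate's mean sample inhibition plus 3 SD, cut at about 24% in these data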
M1 ag parental = M1 agonist counterscreen hit in parental CHO-K1 cells | Fluo-8 calcium fluorescence; scaled to maximal ATP response, vehicle zero | activation, % at 3 µM | actives 0.48% (n = 360,000) | AID 602248; in the data active means activation above about 15%;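 further: untransfected CHO-K1 host cells lacking M1 receptor as counterscreen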
M1 antag = antagonists of human M1 muscarinic receptor; P11229; CHO-K1 hM1, Fluo-8 calcium fluorescence, ACh EC80 antagonist; inhibition, % at 3 µM; actives 1.3% (n = 360,000); AID 588852;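 active means percent inhibition above its own plate's cutoff, namely the mean of that plate's compound wells plus 3 SD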;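 further: peak over basal fluorescence ratio during 140 s after agonist addition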
Large screens that a line does not name were inactive.

COc1ccc(C(C)=O)cc1Cn1c(C)c(C(=O)NC2CC2)sc1=O	none
Cc1c(-n2cc(C(=O)c3cc(F)ccc3O)cc(C#N)c2=O)c(=O)n(-c2ccccc2)n1C	none
CC1(c2ccc(OC(F)F)cc2)NC(=O)N(CC(=O)Nc2ccc(OC(F)F)cc2)C1=O (configuration not stated)	CHRM1 agonist 36, CHO-K1 Ca antag 28, M1 ag parental 33, M1 antag 29
O=C(c1cc(-c2cccs2)nn1-c1ccccc1)N1CCN(S(=O)(=O)c2ccccc2)CC1	M1 antag 28
CN1CCN(C2=Cc3cc(Cl)ccc3Sc3cc(F)ccc32)CC1	M1 antag 82
CC(C)/C=C1\CC/C(=C\c2ccc(N(C)C)cc2)C1=O	CHRM1 agonist 52, CHO-K1 Ca antag 29, M1 ag parental 29, M1 antag 46
Cc1onc(-c2ccccc2)c1C(=O)N1CCC(C)(C(=O)O)C1 (configuration not stated)	none
CCN1CCN(C(=O)c2cc(-c3ccc(Cl)s3)nc3ccccc23)CC1	M1 ag parental 19
O=C1NC[C@@H](CCCCN2C[C@H](Cc3ccc(O)cc3)N(CC3CCCCC3)C(=O)C2=O)N(CCC2CCCCC2)C1=O	M1 ag parental 63 (no result: CHRM1 PAM, CHRM1 agonist, M1 antag)
COc1cccc(CC2(CO)CCCN(Cc3sc(N4CCCC4)nc3Cl)C2)c1 (configuration not stated)	none
CC(C)(C)N(CC#CCC1(O)c2ccccc2-c2ccccc21)CCO	none
O=C(Cc1ccccc1)N1CCN(C(=O)c2ccc([N+](=O)[O-])cc2)CC1	none
CNC(C)C(=O)NC(C(=O)N1CCCC1C(=O)Nc1ccc2[nH]ccc2c1)C(C)C (configuration not stated)	none
CN(C)c1ccc(C(C(=O)NCC2CCCO2)N(Cc2ccccc2)C(=O)c2snc(C(N)=O)c2N)cc1 (configuration not stated)	M1 antag 26
CC1(C(=O)Nc2ccc3c(c2)OCO3)CCN1Cc1cccc2c1OCO2 (configuration not stated)	CHO-K1 Ca PAM 58
O=C(CCCN1CCC(O)(c2cccc(C(F)(F)F)c2)CC1)c1ccc(F)cc1	none
O=C(CN1CCOCC1)Nc1ccccc1F	CHRM1 PAM 30
Cc1cc(C)cc(N(CCC#N)C(=O)COC(=O)C2CCN(c3ccc(C(F)(F)F)cn3)CC2)c1	M1 antag 30
O=S(=O)(c1ccc(N2CCCC2)cc1)C(F)(F)F	CHO-K1 Ca antag 27.3
Cc1scc2c1N(C(=O)CN1CCN(C)CC1)c1ccccc1NC2=O	M1 antag 98
COC(=O)c1cc2sc(Cl)cc2n1Cc1nc(-c2ccccc2)oc1C	none
CC(=O)c1ccccc1OCCOc1ccccc1C(C)=O	M1 antag 39
CC1CN(CCCCOc2cccc(Oc3ccccc3)c2)CC(C)O1 (configuration not stated)	M1 antag 29
CCC(C)(C)c1ccc(OCCCC[n+]2cccc(C)c2C)c(C(C)(C)CC)c1	M1 ag parental 25, M1 antag 73
COc1ccc(NC(=O)Nc2ccc([N+](=O)[O-])cc2)cn1	M1 ag parental 16.2
N/N=C(\c1ccccc1)C12CN3CN(CN(C3)C1)C2	M1 antag 58
O=C(Nc1ccnn1C1CCN(C(=O)CCc2ccc(F)cc2)CC1)C1CCOC1 (configuration not stated)	none
O=C(CCN1C(=O)/C(=C\c2cccs2)SC1=S)Nc1ccc(C(=O)O)cc1	none
CN(C(=O)C(Cl)Cl)C1CC2C=CC1C2 (configuration not stated)	M1 ag parental 16
Cc1cccc(NC(=O)c2cc(-c3ccc(C)c(C)c3O)n[nH]2)c1	none
CCOC(=O)c1sc(NC(=O)CSc2ccccn2)c(C#N)c1C	none
CC1CCCC(C)N1C(=O)COc1ccc(C(=O)Nc2ccccc2N2CCOCC2)cc1 (configuration not stated)	M1 antag 34
O=c1ncccn1C1OC(CO)C(O)C1O (configuration not stated)	none
Cc1ccc(-c2[nH][nH]c(=O)c(=O)c2N=Nc2ccccc2)cc1	none
O=C(c1cc(COc2ccc3ncccc3c2)on1)N1CCCCCC1	none
C=CCNc1nc(Nc2ccc([N+](=O)[O-])cc2)nc(OC)n1	CHO-K1 Ca antag 29
CCOC(=O)c1[nH]c2ccc(F)cc2c1NC(=O)CCN1CCOCC1	none
CCN(CC)C(=O)C1=C(C)N(CCCOC)C(=O)C(CC(=O)NCCc2ccccn2)C1 (configuration not stated)	CHO-K1 Ca antag 30
O=C1NC[C@H](CCCCN2C[C@@H](Cc3ccccc3)N(CC3CCCCC3)C(=O)C2=O)N(CCC2CCCCC2)C1=O	M1 ag parental 26.3 (no result: CHRM1 PAM, CHRM1 agonist, M1 antag)
O=C(CN1CCC(Cc2ccccc2)CC1)NC(=O)NCc1ccco1	CHRM1 PAM 20.1
Cc1cc(C(=O)NNc2ccc(F)cc2)no1	none
CCOc1cc(C)nc(N2CCC(C(=O)NC3CC3)CC2)n1	none
Cc1ccccc1NC(=O)Cc1nc(COC(=O)CCNS(=O)(=O)c2ccccc2)cs1	none
CCCCOc1ccc(C(=O)NCC(=O)N2CCN(C/C=C/c3ccccc3)CC2)cc1	M1 antag 44.0
O=C(NCCO)OC1CC2CC1[C@H]1CCCCN1C2=O (some centres not stated)	none (no result: CHRM1 PAM, CHRM1 agonist, M1 antag)
CN1C(=O)N(C)C2(c3ccccc3)NC(=O)NC12c1ccccc1 (configuration not stated)	CHO-K1 Ca antag 29
O=C1NC(=S)N/C1=C\c1ccccc1OCc1ccc(C(=O)O)cc1	CHRM1 agonist 34.0
COC(=O)[C@]12CCCCC=C1N(Cc1ccccc1)C(=O)[C@H](CC(=O)N1CCC(c3ccccc3)CC1)C2	none (no result: CHRM1 PAM, CHRM1 agonist, M1 antag)
COc1cccc(CN(C)C(=O)C(CCSC)NS(=O)(=O)c2ccc3c(c2)OCCO3)c1OC (configuration not stated)	M1 antag 30
CN(C)CCNC(=O)c1ccc(Sc2ccc(Br)cc2)c([N+](=O)[O-])c1	none
O=C(Nc1ccc(Cl)cc1)Nc1ccccc1NS(=O)(=O)c1cccs1	CHO-K1 Ca antag 34, M1 ag parental 16, M1 antag 34
O=C(Nc1ccncc1)Nc1ccc(F)c(Cl)c1	CHO-K1 Ca antag 23.7
O=[N+]([O-])c1cccc(C(O)C23CN4CN(CN(C4)C2)C3)c1 (configuration not stated)	none
Cc1nc(SCC(=O)NC2CCS(=O)(=O)C2)c2c3c(sc2n1)CCC3 (configuration not stated)	none
CN(CC(=O)Nc1cccc(F)c1)CC(=O)N(C)CC(=O)Nc1ccccc1Br	none
COc1ccc(OC)c(-c2cc(C3CCN(c4cc(Cl)nc(N)n4)CC3)[nH]n2)c1	CHO-K1 Ca antag 25

Assay outcomes deposited in PubChem BioAssay by The Scripps Research Institute Molecular Screening Center.
